Reference: PubChem BioAssay AID540313 (Sanford-Burnham Center for Chemical Genomics, 2011)
“And” between values parts separate entries of the source, which are not always exact repeats. Identical values can stand only once. Fewer than 10 of roughly 2,500 compounds were called active.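 Rule for the calls: active = inhibition of at least 30% at 20 µM; inactive = the rest.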 These entries were drawn from the full list.

Assay: colorimetric readout interference by compounds, confirmation, artefact control for Scp-1 inhibitor project, biochemical, single concentration (AID 540313);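 note: compounds added after enzyme reaction finished so only phosphate colour detection is probed; plate controls were DMSO wells with completed Scp-1 reaction for no effect and substrate wells lacking enzyme for full effect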
Details: Colorimetric interference counterscreen, malachite green absorbance 630 nm; at 20 µM; stronger effect = higher value

| SMILES | apparent inhibition (interference) |
| --- | --- |
| Cn1c(N)c(C(=O)COC(=O)c2ccc3ccccc3c2)c(=O)n(C)c1=O | -13.1% (inactive) |
| N/C(=N\OC(=O)N1c2ccccc2Sc2ccccc21)c1ccc(Br)cc1 | -18.1% (inactive) |
| O=[N+]([O-])c1cc(S(=O)(=O)Nc2cccc(Cl)c2)ccc1N=Nc1c(O)[nH]c2ccccc12 | -15.6% (inactive) |
| CCOC(=O)C1CCCN(C(=O)CN(c2ccc(OC)cc2)S(=O)(=O)c2c(C)noc2C)C1 (stereo not given) | -13.4% (inactive) |
| C[n+]1ccc(C(=O)NCc2ccccc2)cc1 | -18.9% (inactive) |
| CCOC(=O)C1=C(C)c2ccccc2OC1(C)C(=O)OCC (stereo not given) | -21.7% (inactive) |
| O=C(CNC(=O)C(c1ccccc1)c1ccccc1)N/N=C\c1ccc2c(c1)OCO2 | -8.18% (inactive) |
| CCC(=O)Nc1ccccc1N1CCN(S(C)(=O)=O)CC1 | -13.4% (inactive) |
| C=Cc1ccc(C(=O)N2CCCC(CCC(=O)N3CCN(c4ccccn4)CC3)C2)cc1 (stereo not given) | -12.3% (inactive) |
| CCc1ccc(NC(=O)CS(=O)CC(=O)NCCCc2ccccc2)cc1 (stereo not given) | -6.8% (inactive) |
| O=C(CCS(=O)(=O)c1ccc(Br)cc1)NCCc1ccc(Cl)cc1 | -10.1% (inactive) |
| Cc1ccc(NC(=O)COc2ccc(/C=N\NC(=O)c3cccnc3)cc2)cc1C | -15.6% (inactive) |
| O=C(CCNC(=O)c1ccccc1)NN=Cc1ccc(Br)o1 | -15.3% (inactive) |
| O=C(NN1C(=O)C2C3C=CC(O3)C2C1=O)c1ccccc1 (stereo not given) | -7.63% (inactive) |
| COc1ccc(Cc2nnc(NC(=O)Cc3cccs3)s2)cc1 | -7.35% (inactive) |
| CCCCSc1nnc(-c2ccc(C)cc2)o1 | -17.8% (inactive) |
| CSc1ccc(/C=N/NC(=O)c2cccc(Cl)c2)cc1 | -14.2% (inactive) |
| Cc1oc2c(C)c3oc(=O)c(CC(=O)N[C@@H](CC(C)C)C(=O)N[C@@H](Cc4ccccc4)C(=O)O)c(C)c3cc2c1C | -9.01% (inactive) |
| O=C(c1cc2c(s1)CCC2)N1CCN(c2ccccc2)CC1 | -15.9% (inactive) |
| COc1ccc(S(=O)(=O)c2c[nH]c(=S)[nH]c2=O)cc1Cl | -5.98% (inactive) |
| COCCCn1c(Cc2csc(Nc3cccc(Cl)c3)n2)nnc1SCC(=O)OC1CCCCC1 | -7.61% (inactive) |
| C=CC1C(OC2OC(CO)C(O)C(O)C2O)OC=C(C(=O)OC)C1CC1CC(=O)CC(CC(=O)CCc2ccc(O)cc2)O1 (stereo not given) | -16.9% (inactive) |

| SMILES | apparent inhibition (interference) |
| --- | --- |
| COC(=O)c1ccc(-c2c(-c3ccccc3)ncc3cc(OC)c(OC)cc23)cc1 | -3.78% (inactive) |
| CCOc1ccc2nc(N(CCCN(C)C)C(=O)c3ccc(C(=O)c4ccccc4)cc3)sc2c1 | -0.21% (inactive) |
| COc1cc(/C=C/C2=CC(C)(C)NC(=S)N2)cc(OC)c1OC | -12% (inactive) |
| COC(=O)CNC(=O)C(CCSC)NC(C)=O (stereo not given) | -13.1% (inactive) |
| COc1cc(SC)ccc1C(=O)NNC(=O)C1COc2ccccc2O1 (stereo not given) | -1.3% (inactive) |
| COC(=O)C[n+]1cccc2ccccc21 | -9.28% (inactive) |
| CC1=NN(C(=O)CCc2ccccc2O)C(O)(C(F)(F)F)C1 (stereo not given) | -14% (inactive) |
| Cc1c(Cl)cnc(NC(=O)COC(=O)c2ccc(S(=O)(=O)NCc3ccco3)cc2)c1Cl | -10.4% (inactive) |
| O=C(COc1ccc(-n2cnnn2)cc1)Nc1ccccc1Cl | -15.1% (inactive) |
| COc1ccc(N2CCN(C(=O)CSc3nc4cc(OC)c(OC)cc4cc3C#N)CC2)cc1 | -7.08% (inactive) |
| O=C(N/N=C/c1ccco1)c1ccc(C(=O)N/N=C/c2ccco2)o1 | -14.2% (inactive) |
| C[N+](C)(C)CCNC(=O)c1cc[n+](Cc2ccccc2)c(/C=N/O)c1 | -12% (inactive) |
| Cc1cc(C(=O)OCC(=O)NCc2ccco2)c(C)n1-c1ccccc1 | -9.53% (inactive) |
| COc1cc(Cl)cc(C2NC(=O)NC(C)=C2C(=O)NCc2ccccc2)c1O (stereo not given) | -16.4% (inactive) and -17.8% (inactive) |
| O=C(COC(=O)c1cnc(Cl)c(Cl)c1)NCc1ccco1 | -17.8% (inactive) |
| O=C(COC(=O)c1ccccc1O)NCc1ccco1 | -13.4% (inactive) |
| COc1cccc(CC(=O)OCC(=O)NCc2ccc3c(c2)OCO3)c1 | -8.18% (inactive) |
| CC(C)CCOc1ccc(C(=O)C[N+]2(C)CCOCC2)cc1 | -0.2% (inactive) |
| CO/N=C(\C(=O)N[C@@H]1C(=O)N2C(C(=O)O)=C(COC(C)=O)CS[C@H]12)c1csc(N)n1 (stereo in doubt) | -15.6% (inactive) |
| O=c1[nH]n(-c2ccc([N+](=O)[O-])cc2)c(=O)c2ccccc12 | -12.9% (inactive) |
| CCCCCN1CC(O)=C(c2nc(-c3ccc(Cl)cc3)cs2)C1=N | -5.98% (inactive) |
| CC(=O)Nc1ccccc1Sc1ccc2c3c(cccc13)C(=O)N(c1ccc(C)cc1)C2=O | -10.1% (inactive) |

| SMILES | apparent inhibition (interference) |
| --- | --- |
| Cc1ccc(C2(C)NC(=O)N(CC(=O)Nc3ccccc3C(=O)N3CCCCC3)C2=O)cc1 (stereo not given) | -11.4% (inactive) |
| O=C1CCC(CCC(=O)N2CCCC(C(=O)c3ccc(Cl)cc3)C2)=NN1 (stereo not given) | -3.23% (inactive) |
| Cc1ccc(NC(=O)COC(=O)C2C3CC4OC(=O)C2C4C3)cc1Cl (stereo not given) | -4.6% (inactive) |
| CC(C)c1ccc(NC(=S)NNc2ccc(Cl)c(C(=O)O)c2)cc1 | -8.44% (inactive) |
| COc1ccc(Cl)cc1NC(=O)CCS(=O)(=O)c1ccc(Br)cc1 | -18.6% (inactive) |
| CS(=O)(=O)C1=NN2C(=N)/C(=C\c3ccc(OCCOc4ccccc4)cc3)C(=O)N=C2S1 | -4.6% (inactive) |
| CC[n+]1c(C)n(-c2ccccc2)c2ccc(NC(C)=O)cc21 | -13.9% (inactive) |
| Cc1ccc(NC(=O)c2cc(-c3ccc(C)o3)nc3ccccc23)nc1 | -3.5% (inactive) |
| O=C(Nc1cccnc1)c1cc2cc(Br)ccc2oc1=O | -8.18% (inactive) |
| C[C@H](CO)N1C[C@H](C)[C@@H](CN(C)C(=O)NC2CCCCC2)Oc2ccc(NC(=O)c3ccncc3)cc2C1=O | -14.8% (inactive) |
| O=C(Nc1cccc(F)c1)c1cc(-c2ccco2)nc2ccccc12 | -4.88% (inactive) |
| COc1ccc(NC(=O)CN(C)C(=O)/C=C/c2cn(Cc3ccccc3)nc2-c2cccnc2)cc1 | -11.7% (inactive) |
| Cc1ccn2c(=O)nc(SCC(=O)NCc3ccc4c(c3)OCO4)nc2c1 | -8.16% (inactive) |
| N#Cc1ccccc1CN1C(=O)S/C(=C/c2cccn2-c2cccc(C(=O)O)c2)C1=O | -14.7% (inactive) |
| Cc1ccc(CCNC(=O)c2ccc3nc4ccccc4c(=O)n3c2)cc1 | 0.61% (inactive) |
| Cc1ccc(SCC(=O)NC(=O)NCc2ccco2)c(C)c1 | -4.05% (inactive) |
| O=C(COC(=O)c1ccc(F)cc1F)Nc1ncccn1 | -16.9% (inactive) |
| CNS(=O)(=O)c1cccc(C(=O)OCC(=O)N2c3ccccc3NC(=O)C2(C)C)c1 | -15.3% (inactive) |
| COc1cccc2cc(-c3cc(=O)oc4cc(C)c(O)cc34)oc12 | -23.3% (inactive) |
| COC(=O)c1ccccc1NC(=O)C1(S(=O)(=O)c2ccc(Cl)cc2)CC1 | -20.5% (inactive) |
| O=C(CCC(=O)N/N=C/c1ccc(Br)o1)N/N=C/c1ccc(Br)o1 | -16.4% (inactive) |
